Measurements published in ChEMBL document CHEMBL3988442, “University of Dundee, Small-Polar-MMV Screening Library” (2021).
The whole screen tested about 38,000 compounds, of which about 1,200 (3.2%) showed an effect of 50% or more. The median lay at about -58%. What follows is part of a selection rich in strong results, with near analogues and random picks from the rest.

Test system: Plasmodium falciparum
Assay: Calibr Malaria Delayed Death Assay SOP
Type: functional, organism-based
Parameters: scale not given: in the data most compounds retested in dose-response had high values
Conditions: concentration 4.99e-06 (unit not given; other assays of the set use mol/L)

Row | Structure (SMILES) | Percent Effect [%]
1 | Cc1nc(N2CCCC(N3CCCC3)C2)c2cnn(C)c2n1 (stereo not drawn) | -29.13
2 | COc1c(CNC2CCCOc3ccccc32)c(C)nn1C (stereo not drawn) | -45.12
3 | CNC(=O)[C@@H]1CC[C@@H]2[C@@H](CCN2Cc2cn(C)c3ccccc23)O1.O=C(O)C(F)(F)F | -13.73
4 | Clc1cccc(N2CCC(NCc3ncc[nH]3)C2)c1 (stereo not drawn) | 65.12
5 | COc1coc(C(=O)Nc2nc(-c3ccccn3)cs2)cc1=O | 19.28
6 | O=C(C1CCCC1)N1CCC(C2CCN(Cc3ccc(Cl)cc3)C2)CC1 (stereo not drawn) | 62.77
7 | COc1ccccc1CCNC(=O)N1CCC(n2cncn2)CC1 | -50.18
8 | Cc1ccc(C(C)NCc2cn(CCC(N)=O)c3ccccc23)cc1C (stereo not drawn) | 82.29
9 | COc1ncccc1CN1CC[C@H]2[C@H]1CCN2CCN(C)C.O=C(O)C(F)(F)F.O=C(O)C(F)(F)F.O=C(O)C(F)(F)F.O=C(O)C(F)(F)F | 52.47
10 | CC(C)CCOc1ccc(C(C)NC(=O)CSCC(N)=O)cc1 (stereo not drawn) | -21.89
11 | Cc1nnc(N2CC[C@@H](OCC3CC3)[C@@H](Cc3ccccc3)C2)s1.O=C(O)C(F)(F)F | 84.3
12 | Cc1nsc(N2CCCN(c3nc(C4CC4)ns3)CC2)n1 | -111.5
13 | CCn1cnc2c(cnn2-c2cccc(C)c2C)c1=O | -109.7
14 | O=C(O)C(F)(F)F.O=C(O)C(F)(F)F.c1cc2c(cc1CN1C[C@@H]3COC[C@@H](N4CCCC4)[C@@H]3C1)OCO2 | 41.71
15 | Cc1ccc(C(=O)N2CC(=O)N(Cc3cccs3)CC(O)C2)cc1 (stereo not drawn) | -71.11
16 | CCCN(CCC)C(=O)c1cnn(C)c1C | -133.3
17 | Cc1cccc(C2(NC(=O)CCN3C(=O)CCC3=O)CCCC2)c1 | -32.71
18 | CN(C)CC1(O)CCCN(C(=O)Cn2nc3ccccc3n2)CC1 (stereo not drawn) | -95.76
19 | CNC(=O)CS(=O)(=O)NC1CCC(C)CC1 (stereo not drawn) | 0.5939
20 | CC(C)c1ccc(NC(=O)c2ncc(C(N)=O)cc2Cl)cc1 | -172.5
21 | N#CCCNC(=O)c1ccn(-c2ccc3ccccn23)n1 | -51.94
22 | CC(C)c1nn(C)c(Cl)c1CNCC(=O)N1CCN(C)CC1.Cl | -109.8
23 | CCCN1CCC(NCc2ccncc2)CC1 | -53.14

Row | Structure (SMILES) | Percent Effect [%]
24 | CCc1cnc(N)nc1NCCC(=O)NC1CCCCC1 | -82.55
25 | Cc1c(CN(C)c2cc(C3CCCNC3)ncn2)[nH]c2ccccc12 (stereo not drawn) | 11.41
26 | CCC(CNC1CCN(C(C)=O)CC1)Oc1ccccc1Cl (stereo not drawn) | 48.49
27 | CCOC(=O)CNC(=O)N1CCc2onc(-c3ccc(Cl)cc3)c2C1 | -35.73
28 | CNCCCNC1CCN(c2ccc(-n3ccnc3)cc2)CC1 | 32.68
29 | Fc1ccc(CN2CCCC2Cn2cncn2)c2ncccc12 (stereo not drawn) | 10.61
30 | CC(O)CNCc1ccccc1C(F)(F)F.Cl (stereo not drawn) | -50.42
31 | Fc1cccnc1N1CCCC(c2nccs2)C1 (stereo not drawn) | -23.64
32 | N[C@@H](C(=O)N1CCN(c2ccccc2Cl)C(=O)C1)c1ccccc1 | -16.48
33 | OCC1(O)CCCN(Cc2ccccc2OCCc2ccccc2)CC1 (stereo not drawn) | 64.9
34 | OC1(CNCc2cnc(N3CCOCC3)nc2)CCCCC1 | -76.92
35 | CC(C)CN1C(=O)C2(CCN(Cc3ccoc3)C2)c2ccccc21.O=C(O)C(F)(F)F (stereo not drawn) | -29.95
36 | Cc1nc2n(n1)CC(NCc1ccc(Cl)c3cccnc13)CC2 (stereo not drawn) | 12.21
37 | O=C(CC1CCCO1)NCCCC(=O)Nc1ccc(Cl)cc1 (stereo not drawn) | -29.37
38 | Cc1nc(CN2CCN(CCCc3ccccc3)CC2)no1 | -34.84
39 | Cc1cccc(SC2CCN(C(=O)CCNS(C)(=O)=O)CC2)c1 | -80.26
40 | CC1N(c2cnn(C)c2)C(=O)COC12CCN(CC1CC1)CC2.O=C(O)C(F)(F)F (stereo not drawn) | -75.35
41 | CC1CN(CC2CCCC2)CCN1c1ccc2nncn2n1 (stereo not drawn) | 68.96
42 | C[C@@H](O)CNc1c(NCc2ccco2)c(=O)c1=O | -66.82
43 | OC1CCN(Cc2ccc(CNc3ncc(Cl)cc3F)cc2)CC1 | 26.38
44 | Cc1nc(C2CCCNC2)cc(N(C)CCc2cn[nH]c2)n1 (stereo not drawn) | -154.6
45 | O=C(CC1CCc2ccccc21)N1CCC(O)(Cn2ccnc2)CC1 (stereo not drawn) | -24.52
46 | O=C(NC1CCCN(CCCc2ccccc2)C1)c1ccc(Cl)s1 (stereo not drawn) | 59.33

Row | Structure (SMILES) | Percent Effect [%]
47 | Cc1nnc(CN2CCN(Cc3nccn3C)CC2)n1C | -20.51
48 | COC(=O)CCC(=O)N1CCC2(CN(Cc3ccccc3)C2)C1 | -61.64
49 | c1cc(-c2cnccn2)cc(-c2ccn(CCN3CCCCC3)n2)c1 | 41.47
50 | O=C(COc1ccccc1NCc1ccc(F)cc1)N1CCOCC1 | -94.22
51 | CSc1ccc(OCCN2CCNC(=O)C2C)cc1 (stereo not drawn) | -33.67
52 | CCCn1ccnc1CN1CCCC(O)(CN2CCCC2)C1 (stereo not drawn) | -81.98
53 | O=C(O)C(F)(F)F.O=C(O)C(F)(F)F.O=C1COC2(CCN(Cc3cccnc3)CC2)CN1c1ccccc1 | -17.97
54 | CC1(C)CC(=O)c2cnc3nc(N4CCCCC4)nc(O)c3c2C1 | -100.7
55 | CCOCC1CN(S(=O)(=O)CC)Cc2cnn(CC3CC3)c21.O=C(O)C(F)(F)F (stereo not drawn) | -13.24
56 | Cc1ccc(N2CC[C@H]3C[C@H](C(=O)NCc4ccco4)O[C@H]3C2)nn1.O=C(O)C(F)(F)F | -18.7
57 | CCC[C@H]1CN(c2nc(CO)cs2)C[C@@H]1NC(=O)C1CCC1 | 1.552
58 | CCC1(CC)CC(=O)N(CC(O)c2cccc(F)c2)C1=O (stereo not drawn) | -47.43
59 | CC(C)c1nn(C)c(N(C)C)c1CNCc1cccc2c1OCO2 | 16.39
60 | CN(CCc1ccccn1)Cc1nccn1Cc1ccccc1 | 56
61 | CCN1CCN(S(=O)(=O)c2cc(Cl)c(Cl)cc2C)CC1 | 69.76
62 | O=C(NCCc1ccncc1)[C@H]1C[C@@H]2CCN(c3nncs3)C[C@H]2O1 | -93.92
63 | CC1CN(C)CCN1C(=O)c1ccn(-c2ccc(F)cc2)n1 (stereo not drawn) | -53.04
64 | CCN1CCN(S(=O)(=O)c2cc(C)c(C)cc2Br)CC1 | 25.52
65 | CCc1c(C)sc2ncnc(N3CC[C@@H](N4CCC(O)CC4)[C@H](O)C3)c12 | 74.53
66 | CN(C)S(=O)(=O)N1CCOCC1CC(=O)NCCOc1ccccc1 (stereo not drawn) | -2.235
67 | CC(C#N)CSc1ccccc1NCC(=O)NC(C1CC1)C1CC1 (stereo not drawn) | 54.59
68 | CCn1ncnc1CN1CCc2[nH]cnc2C1Cc1ccccc1 (stereo not drawn) | -69.64
